According to PubChem BioAssay (Tox21):
Where “and” joins values, the source holds several entries; their conditions need not be identical. Equal entries are not always repeated. Calls of active or inactive are those of the source. Unless noted, calls come from the whole dose curve; as a rule, active = well fitted curve in the direction sought with a large enough effect in the repeat runs; inconclusive = weak or mixed curves; inactive = no such curve, though single readings can be large; an effect the other way counts as inactive or inconclusive.

How the values were obtained:
[1] = molecular target: Nuclear receptor ROR-gamma (Homo sapiens) (UniProt P51449); assay: qHTS assay to identify small molecule antagonists of the retinoid-related orphan receptor gamma (ROR-gamma) signaling pathway (AID 1159521; note: potency is the fitted concentration of half-maximal effect; nearly all actives have a fitted effect of over 50% in size)
Procedure, shortened: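 CHO cells expressing RORγ under a TET-on promoter, luciferase under RORE control. Dox 1 uM final, 16 h; compounds added 2 h prior. Luminescence decrease measured.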

[2] = molecular target: Androgen receptor (Homo sapiens) (UniProt P10275); assay: qHTS assay to identify small molecule antagonists of the androgen receptor (AR) signaling pathway using the MDA cell line in the presence of 0.5 nM R1881 (AID 1259243); note: potency is the fitted concentration of half-maximal effect; nearly all actives have a fitted effect of over 50% in size
Procedure, shortened: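 Luminescent reporter readout (ONE-Glo, 30 min, room temperature) after 16 hr co-treatment of MDA-kb2 cells with test compounds and 0.5 nM R1881 final, at 37C without CO2. The MMTV-driven luciferase responds to both AR and GR.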

[3] = molecular target: Androgen receptor (Homo sapiens) (UniProt P10275); assay: qHTS assay to identify small molecule agonists of the androgen receptor (AR) signaling pathway in the presence of an antagonist (AID 1259381; calls by dose curve; note: nearly all actives have a fitted effect of over 15% in size)
Procedure, shortened: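 Agonist-mode confirmation run against 3.0 uM final nilutamide: compounds titrated at 15 concentrations onto MDA-kb2 MMTV-luciferase reporter cells. Luminescence measured with ONE-Glo following 16 hr incubation, 37C, 0% CO2.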

[4] = qHTS assay for small molecule activators of the heat shock response signaling pathway (AID 743210; active = well fitted activation curve with a large enough effect in the signal ratio in the repeat runs, with a control signal flat, not every such curve was filed as active; inconclusive = weak or mixed curves; the % refers to the signal ratio; note: potency is the fitted concentration of half-maximal effect;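 for activation: HeLa cells with beta-lactamase reporter driven by heat shock elements; series mostly up to about 63 µM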)
Procedure, shortened: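 Activation of heat shock element-controlled beta-lactamase expression is measured in HeLa cells by LiveBLAzer FRET fluorescence, with compound exposure lasting 5 h at 37 C and substrate loading 2.5 h at room temperature.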

[5] = molecular target: Progesterone receptor (Homo sapiens) (UniProt P06401); assay: qHTS assay to identify small molecule antagonists of the progesterone receptor (PR) signaling pathway (AID 1346795; active = well fitted inhibition curve with a large enough effect in the signal ratio in the repeat runs, not every such curve was filed as active; inconclusive = weak or mixed curves; the % refers to the signal ratio; note: potency is the fitted concentration of half-maximal effect)
Procedure, shortened: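 Screening used a GripTite HEK293T line with PR-responsive UAS-beta-lactamase. Cells were challenged with compound in the presence of 1 nM R5020 final for 16 hr at 37C; B/G FRET substrate, 2 hr room temperature, fluorescence.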

[6] = qHTS assay for small molecules that induce genotoxicity in human embryonic kidney cells expressing luciferase-tagged ATAD5 (AID 651632); note: nearly all actives have a fitted effect of over 15% in size
Procedure, shortened: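 A rise in luciferase signal from ATAD5-tagged HEK293T cells marks genetic stress. Cells were exposed to compounds for 16 hr at 37C, 5% CO2, then luciferase was quantified after a 30 min room-temperature incubation with Amplite.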

[7] = qHTS assay for identifying genotoxic compounds that show differential cytotoxicity against isogenic chicken DT40 cell lines with known DNA damage response pathways - Rad54/Ku70 mutant cell line (AID 743015); note: nearly all actives have a fitted effect of over 60% in size; note: potency is the fitted concentration of half-maximal effect
[8] = qHTS assay to identify small molecule antagonists of the estrogen receptor alpha (ER-alpha) signaling pathway using the BG1 cell line - cell viability counter screen (AID 743081);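 note: compound given together with 17beta-estradiol as the ER stimulus; series mostly up to about 70 µM; nearly all actives have a fitted effect of over 45% in size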
[9] = qHTS assay to identify aromatase inhibitors - cell viability counter screen (AID 743084);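 note: cells stimulated with testosterone during compound exposure; nearly all actives have a fitted effect of over 55% in size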; note: potency is the fitted concentration of half-maximal effect
[10] = qHTS assay to identify small molecule agonists of the peroxisome proliferator-activated receptor delta (PPARd) signaling pathway - cell viability counter screen (AID 743211); note: nearly all actives have a fitted effect of over 55% in size; note: potency is the fitted concentration of half-maximal effect
Procedure, shortened: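 Luminescent ATP viability assay (CellTiter-Glo, 30 min RT) in UAS-bla HEK293H cells carrying the PPAR delta reporter construct, 3000 cells/well, after a 17 h compound treatment at 37 C.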

[11] = qHTS assay to identify small molecule antagonists of the farnesoid-X-receptor (FXR) signaling pathway - cell viability counter screen (AID 743221; active = well fitted cell-killing curve with a large enough effect in the repeat runs, not every such curve was filed as active; inconclusive = weak or mixed curves, or effect the other way; inactive = no such curve, though single readings can be large or run the other way; note: nearly all actives have a fitted effect of over 50% in size; note: potency is the fitted concentration of half-maximal effect)
Procedure, shortened: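 In GeneBLAzer FXR-UAS-bla HEK 293T cells stimulated with 50 uM chenodeoxycholic acid (final), compounds acted for 16 h at 37 C. Viability was assessed afterwards by CellTiter-Glo luminescence.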

[12] = qHTS assay for small molecule disruptors of the mitochondrial membrane potential (AID 720635); note: potency is the fitted concentration of half-maximal effect
Procedure, shortened: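 HepG2 cells (2,000/well) attached overnight at 37C, then took compound for 1 hr at 37C, 5% CO2. Mito-MPS dye was added for 30 min; fluorescence was read at 490/535 nm (monomers) and 540/590 nm (aggregates).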

[13] = qHTS assay for identifying genotoxic compounds that show differential cytotoxicity against isogenic chicken DT40 cell lines with known DNA damage response pathways - wild type cell line (AID 743012); note: nearly all actives have a fitted effect of over 60% in size; note: potency is the fitted concentration of half-maximal effect
Procedure, shortened: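 Viability by ATP luminescence (CellTiter-Glo, 30 min RT) after 40 h compound treatment at 37 C/5% CO2, using 300 parental DNA repair-proficient DT40 cells per well.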

[14] = qHTS assay to identify small molecule antagonists of the androgen receptor (AR) signaling pathway - cell viability counter screen (AID 743033; note: nearly all actives have a fitted effect of over 45% in size; note: potency is the fitted concentration of half-maximal effect)
[15] = qHTS assay to identify small molecule antagonists of the androgen receptor (AR) signaling pathway using the MDA cell line - cell viability counter screen (AID 743041; note: nearly all actives have a fitted effect of over 45% in size; note: potency is the fitted concentration of half-maximal effect)
Procedure, shortened: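 qHTS viability read-out; MDA-kb2 AR-luc; R1881-stimulated; 16 h exposure at 37C, 0% CO2; CellTiter-Fluor, 30 min; fluorescence intensity.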

[16] = qHTS assay to identify small molecule antagonists of the thyroid receptor (TR) signaling pathway (AID 743065); note: potency is the fitted concentration of half-maximal effect; nearly all actives have a fitted effect of over 55% in size
Procedure, shortened: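 GH3.TRE-Luc rat pituitary cells carrying two TR response elements driving luciferase were plated for 4 h, given compound plus 1 nM T3 (final), and incubated 23.5 h at 37 C. ONE-Glo luminescence measured reporter inhibition; CellTiter-Fluor fluorescence tracked cytotoxicity.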

[17] = molecular target: Estrogen receptor (Homo sapiens) (UniProt P03372); assay: qHTS assay to identify small molecule agonists of the estrogen receptor alpha (ER-alpha) signaling pathway (AID 743075; calls by dose curve; note: potency is the fitted concentration of half-maximal effect)
[18] = qHTS assay to identify small molecule that activate the aryl hydrocarbon receptor (AhR) signaling pathway - cell viability counter screen (AID 743086); note: nearly all actives have a fitted effect of over 45% in size; note: potency is the fitted concentration of half-maximal effect
Procedure, shortened: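 HepG2-AhR-luc (HG2L7.5c1) cells, 4000/well, were preincubated 5 h at 37C, exposed to compound in qHTS format for 24 hr at 37C, then given CellTiter-Fluor for 30 min; viability was read as fluorescence in the reporter wells.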

[19] = qHTS assay to identify small molecule antagonists of the thyroid receptor (TR) signaling pathway - cell viability counter screen (AID 743064); note: nearly all actives have a fitted effect of over 50% in size; note: potency is the fitted concentration of half-maximal effect
Procedure, shortened: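 Compounds were tested on GH3.TRE-Luc cells in the presence of T3 at 1 nM final. Following 23.5 h at 37 °C, cell viability was quantified by CellTiter-Fluor.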

[20] = molecular target: Estrogen receptor beta (Homo sapiens) (UniProt Q92731); assay: qHTS assay to identify small molecule antagonists of the estrogen receptor beta (ER-beta) signaling pathway (AID 1259378; active = well fitted inhibition curve with a large enough effect in the signal ratio in the repeat runs, not every such curve was filed as active; inconclusive = weak or mixed curves, or effect the other way; inactive = no such curve, though single readings can be large or run the other way; the % refers to the signal ratio; note: potency is the fitted concentration of half-maximal effect)
Procedure, shortened: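 ER-beta-UAS-bla HEK293T (GripTite) cells in 2% charcoal-stripped FBS medium were preincubated 6 hr at 37C, dosed with compound, then stimulated with 1 nM E2 (final) for 16 hr; beta-lactamase reporter read by B/G FRET fluorescence after 2 hr substrate loading.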

Measured: Potency

Sequence of Estrogen receptor beta (Homo sapiens) (Q92731 whole entry, looked up): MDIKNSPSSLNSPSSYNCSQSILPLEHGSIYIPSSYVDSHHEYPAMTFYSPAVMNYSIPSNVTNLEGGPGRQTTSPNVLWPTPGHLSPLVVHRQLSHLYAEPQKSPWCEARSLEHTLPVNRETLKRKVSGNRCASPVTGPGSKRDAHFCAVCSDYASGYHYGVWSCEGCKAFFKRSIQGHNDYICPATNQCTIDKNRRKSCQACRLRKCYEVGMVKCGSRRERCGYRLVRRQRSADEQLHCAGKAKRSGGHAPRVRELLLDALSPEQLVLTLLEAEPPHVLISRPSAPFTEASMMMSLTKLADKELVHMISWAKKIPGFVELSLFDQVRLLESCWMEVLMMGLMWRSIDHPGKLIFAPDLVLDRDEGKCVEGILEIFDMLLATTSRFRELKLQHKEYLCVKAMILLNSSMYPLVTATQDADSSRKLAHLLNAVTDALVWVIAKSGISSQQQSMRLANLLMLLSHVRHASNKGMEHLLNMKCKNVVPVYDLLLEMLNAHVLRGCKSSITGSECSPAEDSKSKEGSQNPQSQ
Sequence of Estrogen receptor (Homo sapiens) (P03372 whole entry, looked up): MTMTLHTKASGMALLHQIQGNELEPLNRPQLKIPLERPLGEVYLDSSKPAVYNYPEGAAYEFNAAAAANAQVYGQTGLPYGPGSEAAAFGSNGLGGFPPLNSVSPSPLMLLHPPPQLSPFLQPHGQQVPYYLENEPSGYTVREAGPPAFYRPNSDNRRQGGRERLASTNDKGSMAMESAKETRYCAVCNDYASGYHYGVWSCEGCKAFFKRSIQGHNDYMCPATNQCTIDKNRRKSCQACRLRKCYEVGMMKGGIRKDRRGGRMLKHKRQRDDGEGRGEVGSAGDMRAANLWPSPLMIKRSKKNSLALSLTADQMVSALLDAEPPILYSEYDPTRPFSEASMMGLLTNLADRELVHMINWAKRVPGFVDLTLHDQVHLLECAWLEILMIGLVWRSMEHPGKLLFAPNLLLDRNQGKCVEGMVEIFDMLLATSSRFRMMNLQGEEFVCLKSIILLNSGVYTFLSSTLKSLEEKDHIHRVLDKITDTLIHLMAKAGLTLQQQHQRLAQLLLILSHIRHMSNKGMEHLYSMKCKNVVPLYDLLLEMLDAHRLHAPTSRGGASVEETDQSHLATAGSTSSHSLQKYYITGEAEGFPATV
Sequence of Progesterone receptor (Homo sapiens) (P06401 whole entry, looked up): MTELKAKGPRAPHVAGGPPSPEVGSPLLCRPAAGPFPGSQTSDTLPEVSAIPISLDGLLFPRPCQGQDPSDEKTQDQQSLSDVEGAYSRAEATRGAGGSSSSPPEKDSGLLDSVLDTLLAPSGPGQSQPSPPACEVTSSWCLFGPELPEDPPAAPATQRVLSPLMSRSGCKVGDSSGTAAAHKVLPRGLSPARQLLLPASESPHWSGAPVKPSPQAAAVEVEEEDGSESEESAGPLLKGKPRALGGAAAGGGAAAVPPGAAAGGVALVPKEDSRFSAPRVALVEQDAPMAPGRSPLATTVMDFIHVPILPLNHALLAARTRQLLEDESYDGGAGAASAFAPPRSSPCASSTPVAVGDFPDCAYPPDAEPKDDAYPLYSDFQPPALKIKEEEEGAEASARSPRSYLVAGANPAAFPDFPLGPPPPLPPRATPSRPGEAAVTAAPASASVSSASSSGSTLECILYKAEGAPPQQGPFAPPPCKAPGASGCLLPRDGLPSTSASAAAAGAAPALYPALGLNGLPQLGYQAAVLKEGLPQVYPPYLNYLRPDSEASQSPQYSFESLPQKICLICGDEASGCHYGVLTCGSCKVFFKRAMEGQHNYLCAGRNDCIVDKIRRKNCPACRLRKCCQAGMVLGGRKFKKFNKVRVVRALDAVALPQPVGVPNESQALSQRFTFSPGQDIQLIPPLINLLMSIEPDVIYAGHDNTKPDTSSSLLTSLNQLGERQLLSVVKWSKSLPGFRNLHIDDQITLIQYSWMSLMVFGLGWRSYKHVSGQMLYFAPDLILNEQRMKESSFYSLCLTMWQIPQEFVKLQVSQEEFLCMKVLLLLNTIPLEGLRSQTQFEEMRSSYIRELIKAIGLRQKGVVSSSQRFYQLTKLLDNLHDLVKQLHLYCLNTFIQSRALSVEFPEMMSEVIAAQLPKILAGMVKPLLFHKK
Sequence of Androgen receptor (Homo sapiens) (P10275 whole entry, looked up): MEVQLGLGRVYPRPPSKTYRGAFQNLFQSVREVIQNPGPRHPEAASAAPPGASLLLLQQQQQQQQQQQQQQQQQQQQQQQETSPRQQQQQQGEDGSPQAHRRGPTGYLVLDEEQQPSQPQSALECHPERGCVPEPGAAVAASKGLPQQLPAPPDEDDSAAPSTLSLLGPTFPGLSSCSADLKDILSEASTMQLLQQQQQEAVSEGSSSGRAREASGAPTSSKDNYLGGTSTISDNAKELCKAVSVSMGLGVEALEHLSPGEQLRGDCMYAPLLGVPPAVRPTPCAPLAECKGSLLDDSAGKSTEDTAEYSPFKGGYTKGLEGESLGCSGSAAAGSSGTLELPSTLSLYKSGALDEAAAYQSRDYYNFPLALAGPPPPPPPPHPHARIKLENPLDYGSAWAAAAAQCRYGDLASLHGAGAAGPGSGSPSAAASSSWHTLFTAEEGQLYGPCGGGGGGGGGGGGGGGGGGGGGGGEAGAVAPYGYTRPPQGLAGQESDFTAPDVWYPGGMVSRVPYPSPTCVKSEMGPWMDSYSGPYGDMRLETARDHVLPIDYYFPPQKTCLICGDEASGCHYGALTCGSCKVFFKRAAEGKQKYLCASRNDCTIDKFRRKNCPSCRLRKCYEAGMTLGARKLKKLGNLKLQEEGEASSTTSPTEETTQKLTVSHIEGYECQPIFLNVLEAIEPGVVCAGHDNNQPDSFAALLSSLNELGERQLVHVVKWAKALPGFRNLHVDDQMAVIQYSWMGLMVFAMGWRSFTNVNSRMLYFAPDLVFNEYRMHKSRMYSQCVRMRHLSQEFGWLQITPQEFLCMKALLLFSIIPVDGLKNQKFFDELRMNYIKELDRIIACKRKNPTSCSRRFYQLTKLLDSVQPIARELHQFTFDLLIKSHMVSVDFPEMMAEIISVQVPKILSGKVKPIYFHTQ

Cc1cc(C)c(C(=O)P(=O)(c2ccccc2)c2ccccc2)c(C)c1
active: [1] 61.1 µM | [2] 54.5 µM
inactive: [3]

CC(c1ccccc1)(c1ccc(O)cc1)c1ccc(O)cc1
active: [1] 48.6 µM

ClC1=C(Cl)C(Cl)(Cl)C(Cl)=C1Cl
active: [4] 52.9 µM

OC(Cc1ccccc1Cl)(Cn1[nH]cnc1=S)C1(Cl)CC1 (stereo unspecified)
inactive: [3]
active: [2] 54.5 µM | [5] 24.3 µM

c1ccc2c(c1)Sc1ccccc1N2CC1CN2CCC1CC2 (stereo unspecified)
active: [7] 8.41 µM | [10] 10.6 µM | [11] 18.8 µM | [5] 26.6 µM
inactive: [6] | [8] | [9]

O=C1C(I)=CC(=C(c2cc(I)c(O)c(I)c2)c2ccccc2C(=O)O)C=C1I
active: [12] 8.41 µM and 4.22 µM | [16] 29.8 µM and 23.7 µM | [5] 29.8 µM
not listed: [1] | [2] | [3] | [10] | [19] | [20]
inactive: all other assays above

Cc1nnc2n1-c1sc(CCc3ccc(CC(C)C)cc3)cc1C(c1ccccc1Cl)=NC2C (stereo unspecified)
inactive: [14] | [17] | [9] | [18]
active: [12] 21.1 µM | [13] 11.9 µM | [7] 13.3 µM | [19] 15 µM | [16] 11.9 µM | [10] 29.8 µM | [1] 29.8 µM

Cc1ccc(N(SC(F)(Cl)Cl)S(=O)(=O)N(C)C)cc1
inactive: [6] | [3]
active: [12] 17.2 µM | [7] 0.137 µM | [14] 3.47 µM | [15] 54.5 µM | [19] 2.73 µM | [16] 2.17 µM | [9] 34.4 µM | [18] 48.6 µM | [10] 19.5 µM | [11] 19.5 µM | [2] 15.4 µM | [20] 13.7 µM

ClC1=C(Cl)[C@]2(Cl)[C@@H]3[C@@H](Cl)[C@H]4O[C@H]4[C@@H]3C1(Cl)C2(Cl)Cl
active: [12] 27.3 µM | [13] 61.1 µM | [7] 61.1 µM | [16] 54.5 µM | [10] 54.9 µM
not listed: [1] | [2] | [3] | [4] | [5] | [19]
inactive: all other assays above

COc1ccc(C(c2ccc(OC)cc2)C(Cl)(Cl)Cl)cc1
active: [12] 13.7 µM | [13] 19.2 µM | [7] 39.2 µM | [19] 36.2 µM | [16] 24.2 µM | [17] 19.4 µM [inconclusive] | [1] 48.3 µM
inactive: [8] | [18] | [11]

OCC(c1ccc(Cl)cc1)c1ccc(Cl)cc1
active: [12] 27.3 µM | [13] 13.7 µM | [7] 15.4 µM | [14] 43.6 µM | [19] 61.1 µM | [16] 61.1 µM
inactive: [6] | [17] | [8] | [18] | [10] | [11]

CC1COC(Cn2cncn2)(c2ccc(Oc3ccc(Cl)cc3)cc2Cl)O1 (stereo unspecified)
active: [12] 61.1 µM | [13] 1.37 µM | [7] 2.43 µM | [14] 21.9 µM | [19] 48.6 µM | [16] 12.2 µM | [10] 49 µM | [20] 27.3 µM | [5] 24.3 µM
inactive: [6] | [4]

Nc1ccc(Cl)cc1Cl
inactive: [4]

C=CC(=O)OCCCCCCCC(C)C
inactive: [20]

Clc1ccccc1-c1ccccc1Cl
active: [12] 19.6 µM
not listed: [1] | [2] | [3] | [9] | [13] | [16] | [17] | [20]
inactive: all other assays above

Brc1ccc(Br)c(Br)c1
inactive: [4]
